Compounds with a hit are over-represented: about 3.5% of the library has one in this group of screens.
Bead autofluor: flagged as autofluorescent in microsphere protease counterscreen. compound autofluorescence counterscreen, microsphere flow cytometry; stronger effect = higher value. fluorescence intensity (no concentration beside the values). hit rate 3.1% among 360,000. AID 624483; in the data active = fluorescence intensity above about 16000; inconclusive = no clear call, values can overlap the other calls
Anthrax LF inh2: blocks Bacillus anthracis lethal factor protease; P15917; multiplex microsphere protease cleavage assay, LF; AID 588501; hit rate 0.12% among 360,000; inhibition, % at 10 µM
Target sequence (P15917 whole entry, looked up): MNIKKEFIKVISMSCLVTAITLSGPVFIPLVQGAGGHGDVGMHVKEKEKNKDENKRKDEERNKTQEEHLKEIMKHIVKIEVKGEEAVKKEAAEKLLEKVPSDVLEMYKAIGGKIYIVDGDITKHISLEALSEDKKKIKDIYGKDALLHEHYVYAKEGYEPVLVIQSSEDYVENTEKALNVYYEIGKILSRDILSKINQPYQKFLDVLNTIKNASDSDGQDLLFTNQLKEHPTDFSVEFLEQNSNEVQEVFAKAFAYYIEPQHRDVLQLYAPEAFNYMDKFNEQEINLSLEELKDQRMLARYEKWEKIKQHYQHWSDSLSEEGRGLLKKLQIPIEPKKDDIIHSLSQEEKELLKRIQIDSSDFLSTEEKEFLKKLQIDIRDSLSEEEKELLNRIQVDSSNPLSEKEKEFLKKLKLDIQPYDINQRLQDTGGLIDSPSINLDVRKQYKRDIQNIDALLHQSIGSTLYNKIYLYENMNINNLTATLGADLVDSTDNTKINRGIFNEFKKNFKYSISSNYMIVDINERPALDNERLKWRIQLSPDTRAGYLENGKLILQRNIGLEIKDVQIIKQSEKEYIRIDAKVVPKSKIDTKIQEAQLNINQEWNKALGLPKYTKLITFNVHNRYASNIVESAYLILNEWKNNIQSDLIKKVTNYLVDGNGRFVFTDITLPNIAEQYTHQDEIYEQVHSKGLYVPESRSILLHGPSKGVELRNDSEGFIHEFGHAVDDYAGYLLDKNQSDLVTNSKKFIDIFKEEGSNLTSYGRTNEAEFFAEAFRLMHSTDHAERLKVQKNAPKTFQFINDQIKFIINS
BoNT F protease: inhibitors of Botulinum neurotoxin F light chain protease; Multiplex microsphere protease cleavage assay, flow cytometry; inhibition, % at 10 µM; hit rate 0.22% among 360,000; in the data active = inhibition above about 35%, passing the limit was not always enough; inconclusive = no clear call, values can overlap the other calls
BoNT A protease: inhibitors of Botulinum neurotoxin A light chain protease; multiplex microsphere protease substrate cleavage, flow cytometry; inhibition, % at 10 µM; hit rate 0.17% among 360,000; AID 588499
Vc quorum ag: quorum light induction in luxS cqsA deficient V. cholerae | V. cholerae BH1578 lux reporter, luminescence, 6 h | activation, % at 18.7 µM | hit rate 0.16% among 350,000 | AID 588436; in the data active = activation mostly above about 9.7%, no sharp cut-off; inconclusive = no clear call, values can overlap the other calls; inactive = mostly below about 3.7%
Hits are given with their value; . = inactive; ? = inconclusive; / = not tested or not shown. Cut-off read from the data, not from the text of the source, unless noted: active = inhibition above about 30%; inconclusive = no clear call, values can overlap the other calls; inactive = below that.

SMILES | Bead autofluor | Anthrax LF inh2 | BoNT F protease | BoNT A protease | Vc quorum ag
Cc1cccc(NC(=O)CNC(=O)COc2ccc(-c3ccc(C#N)cc3)cc2)c1C | . | . | . | . | .
CN1C=CC=C/C1=C1\SC(=S)N(C2CCCCC2)C1=O | 21024 | . | . | ? | .
CCc1nc2oc3ccccc3c(=O)c2c(=O)n1-c1ccccc1 | 16529 | . | . | . | .
CC(C)CCNC(=O)CN(C(=O)CCC(=O)Nc1nccs1)C1CCCCC1 | . | . | . | . | .
C=Cc1ccc(CN2CCCN(Cc3ccc(F)cc3)S2(=O)=O)cc1 | . | . | 45 | . | .
CC(=O)c1cnc(Oc2cc(Cl)ccc2Cl)nc1C | . | . | . | . | .
COC(=O)[C@]12CCCCC=C1N(Cc1ccco1)C(=O)[C@H](CC(=O)NCCCN1CCCC1=O)C2 | . | . | . | . | /
COc1cc(OC)cc(C(=O)Nc2ccc(C(=O)Nc3ccccc3OC)cc2)c1 | . | . | . | . | .
CCCCC(=O)Nc1cccc(NC(=O)c2ccc(Br)cc2)c1 | 24448 | . | . | . | .
COc1ccc(S(=O)(=O)Nc2ccc(Cc3ccncc3)cc2)cc1OC | . | . | . | . | .
S=C(Nc1ccccc1)N1CCn2c(nc3ccccc32)C1 | . | . | . | . | .
O=C(NC1CCCCC1)N1CCC(c2nc3ccc(Cl)cc3[nH]2)CC1 | 16224 | . | . | . | .
Cc1cc(C)c2nc(NC(=O)CN3C(=O)NC4(CCCC4)C3=O)sc2c1 | ? | . | . | . | .
O=C1OCCC1Sc1nnc(-c2ccc3c(c2)OCO3)o1 (stereo not drawn) | . | . | . | . | .
CC1=C(C)C(=O)N(CCC(=O)O)C1=O | 20985 | . | . | . | .
Cc1ccc(N2C(=O)c3n[nH]c(C)c3C2c2ccco2)cc1 (stereo not drawn) | 22119 | . | . | ? | .
CCn1c(CSc2nc3ccccc3s2)nnc1SCC(=O)OC(C)(C)C | 16941 | . | . | . | .
CCOc1ccc(N2C=Nc3ccc(OCC)cc3C2)cc1 | . | . | . | . | .
O=C(NCc1cccnc1)c1noc2c1CCCC2 | 21847 | . | . | . | .
Cc1ccc2nc(SCC(=O)OCc3ccccc3)nc(=O)n2c1 | . | . | . | . | .
Nc1c(-c2ccccc2)cnn1-c1cccc([N+](=O)[O-])c1 | 17591 | . | . | . | .
Cc1onc(-c2c(F)cccc2Cl)c1C(=O)ONC(=O)c1ccco1 | . | . | . | . | .
Cc1ccc(S(=O)(=O)c2c(C)nn(C(C)(C)C)c2OC(=O)CC(C)C)cc1 | . | . | . | . | .
CC1NC(=O)NC1CCCCCC(=O)Nc1ccc(F)c(Cl)c1 (stereo not drawn) | . | . | . | . | .
O=C(C1CC(=O)N(C2CCCCCCC2)C1)N1CCC2(CC1)OCCO2 (stereo not drawn) | 22759 | . | . | . | .
SMILES | Bead autofluor | Anthrax LF inh2 | BoNT F protease | BoNT A protease | Vc quorum ag
O=C(NCCN1CCOCC1)C(=O)NCC1OCCCN1S(=O)(=O)c1cc(F)ccc1F (stereo not drawn) | . | . | . | . | .
O=S1(=O)CCC(NS(=O)(=O)/C=C/c2ccccc2)C1 (stereo not drawn) | 22642 | . | . | . | .
CSCCC(NC(=O)c1ccc(Cl)cc1Cl)C(=O)NCC(c1cccs1)N(C)C (stereo not drawn) | . | . | . | . | .
Cc1nnc(NC(=O)c2ccc3c(c2)C(=O)N(CCC(C)C)C3=O)s1 | 20485 | . | . | . | .
CCNc1nnc(-c2ccncc2)s1 | . | . | . | . | .
Cc1ccc(S(=O)(=O)NCc2nnc(SCC(=O)Nc3cccc(C)c3C)n2C)cc1 | 21005 | . | . | . | .
CCOC(=O)SC1=N/C(=C\c2ccc(N(C)C)cc2)C(=O)S1 | 19076 | . | . | . | .
Fc1ccccc1OCCSc1nnnn1-c1ccccc1 | 20510 | . | . | . | .
CN(C(=S)Nc1ccc(F)cc1)C1(c2ccccc2Cl)CCCCC1=O (stereo not drawn) | 24303 | . | . | . | .
C=CCn1c(CCNC(=O)c2ccccc2F)nnc1SCC(=O)Nc1ccccc1F | . | . | . | . | .
CC1CCN(c2nc3nonc3nc2N2CCC(C)CC2)CC1 | 21212 | . | . | ? | .
Cc1ccnc(NC(=O)Cn2c(=O)oc3ccccc32)c1 | . | . | . | . | .
CCn1c(=O)cc(OCC(=O)Nc2cc(C)ccn2)c2ccccc21 | 22556 | . | . | . | .
Cn1c(=O)c2c(nc(NCCCN3CCOCC3)n2Cc2ccc(Cl)cc2)n(C)c1=O | ? | ? | . | . | .
S=c1[nH]nc(C2CCCCC2)n1/N=C/C=C/c1ccccc1 | 22815 | . | . | ? | .
Cc1ccc(S(=O)(=O)N2CCSC2C(=O)O)cc1 (stereo not drawn) | . | . | . | . | .
CCCCC(=O)Nc1ccc(C(=O)Nc2nnc(COC)s2)cc1 | 21834 | . | . | . | .
COc1ccc(-n2c(O)c(/C=N/NS(=O)(=O)c3cc(C)ccc3C)c3ccccc3c2=O)cc1OC | 17279 | . | . | . | .
CCn1c(SCC(=O)Nc2cc(C(C)(C)C)nn2-c2ccccc2)nnc1-c1cccs1 | . | . | . | . | .
NC(=O)c1cc(N2C(=O)C3CC=CCC3C2=O)ccc1N1CCCCC1 (stereo not drawn) | 23233 | . | . | . | .
Cc1ccc(SCC(=O)NCCN2C(=O)CSC2=O)c(C)c1 | . | . | . | . | .
C(=C\c1ccccc1)/C=N/N1CCN(c2ccccn2)CC1 | . | . | . | . | .
COc1ccc2cc(C(=O)N/N=C/c3sc4ccccc4c3O)ccc2c1 | . | . | . | 34 | .
Cc1nc2ccccc2c(=O)n1NC(=O)c1ccc(Cl)c(Cl)c1 | . | . | . | . | 328
CCc1cc(C(=O)NC(C)C2CCCO2)cs1 (stereo not drawn) | . | . | . | . | .
SMILES | Bead autofluor | Anthrax LF inh2 | BoNT F protease | BoNT A protease | Vc quorum ag
CCN(CC)C(=O)c1cnn(-c2ccccc2)c1NC(=O)c1ccccc1F | 20443 | . | . | . | .
Cn1c(=O)c2c(nc(Br)n2CCSc2nnnn2-c2ccccc2)n(C)c1=O | 20475 | . | . | . | .
CN1/C(=C/c2cccc[n+]2CCO)Sc2ccccc21 | . | . | . | . | .
C/C(=N\OCC(=O)OC(C)C(=O)Nc1ccc(C)c(S(=O)(=O)N2CCOCC2)c1)c1ccc2c(c1)OCO2 (stereo not drawn) | . | . | . | . | .
CCOC(=O)c1c(CN2CCOCC2)oc2ccc(OC)cc12 | 21090 | . | . | ? | .
O=C(CCN1C(=O)c2ccccc2S1(=O)=O)N1CCN(c2cccc(Cl)c2)CC1 | . | . | . | . | .
CC(=NNC(=S)N1CCCCCC1)c1cccc2cccnc12 | . | . | . | . | .
COc1ccc(C2=Nn3c(nnc3-c3ccco3)SC2)cc1 | 17209 | . | . | . | .
Cc1nn(C)cc1/C=N/O | 16844 | . | . | . | .
O=C(Nc1ccc(OC(F)F)cc1)Nc1cccc(C(F)(F)F)c1 | 20493 | . | . | ? | .
COc1ccc(Oc2ccc3c(C(F)(F)F)cc(C(F)(F)F)nc3n2)cc1 | 22263 | . | . | ? | .
CCN(CC(=O)Nc1c(F)cccc1F)C(=O)CN(C)S(=O)(=O)c1ccc(F)cc1 | . | . | . | . | .

Assay outcomes deposited in PubChem by several laboratories.
